The full ranking holds about 81,000 sequences; the median of “one-hybrid fitness for binding NBS DNA” is about -0.1, and the highest 2% start at about 0.36. Shown is part of a subset that was picked to be rich in the highest values.
B1: Caulobacter ParB omega fusion; a variant is named by its letters at X, in order, B8GW30 (parent)
chain: MESVVVGEPGMSEGRRGLGRGLSALLGEVDAAPAQAPGEQLGGSREAPIEILQRNPDQPRRTFREEDLEDLSNSIREKGVLQPILVRPSPDTAGEYQIVAGERAWRAAQRAGLKTVPIMVRELDDLAVLEIGIIENVQRADLNVLEEALSYKVLMEKFERTQENIAQTIGKSXSHVANXMRLLXLPDEVQSYLVSGELTAXHARAIAAAADPVALAKQIIEGGLSVRETEALARKAPNLSAGKSKGGRPPRVKDTDTQALESDLSSVLGLDVSIDHRGSTGTLTITYATLEQLDDLCNRLTRGI

Variants of: B1
Experiment: one-hybrid fitness for binding NBS DNA (the Noc-binding site; scaled: cognate 1, non-cognate 0); higher = stronger binding
Conditions: with NBS DNA site
Procedure, shortened: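 The reporter was HIS3, with the binding site 19 bp from the promoter, in E. coli USO used for bacterial one-hybrid selection of Caulobacter ParB libraries with four specificity codons randomised. Growth was on M9 lacking histidine, with 0.1 mM IPTG and 5 mM 3-AT, for 48 hours at 37°C. Illumina sequencing covered plasmids before and after selection; three replicate libraries were pooled and variants with under 10 reads dropped. A fitness score is the log change in variant-to-wild-type read ratio, rescaled to the cognate and non-cognate references.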

Variant | one-hybrid fitness for binding NBS DNA
LRGN | ≤ 0.2
TTRD | ≤ 0.2
YFPL | ≤ 0.2
PYKL | ≤ 0.2
RKSN | ≤ 0.2
RKSP | ≤ 0.2
RCSS | 0.522
RKSS | 0.544
RLSN | ≤ 0.2
RLSD | ≤ 0.2
RFSS | 0.231
RPSS | ≤ 0.2
RHSS | 0.438
RHSN | ≤ 0.2
RHSP | ≤ 0.2
RLSS | 0.411
TAMR | ≤ 0.2
PIWS | ≤ 0.2
TISQ | ≤ 0.2
GDNM | ≤ 0.2
KDTE | ≤ 0.2
EWSR | ≤ 0.2
APCT | ≤ 0.2
RSSS | 0.437
RMSS | 0.439

Variant | one-hybrid fitness for binding NBS DNA
RASH | ≤ 0.2
RMSH | ≤ 0.2
RASN | ≤ 0.2
RMSD | ≤ 0.2
RASS | 0.421
RSSD | ≤ 0.2
RSSP | ≤ 0.2
LPKA | ≤ 0.2
QSPH | ≤ 0.2
HLSL | ≤ 0.2
NDNR | ≤ 0.2
NAKL | ≤ 0.2
QILN | ≤ 0.2
TTWI | ≤ 0.2
SQRH | ≤ 0.2
QACS | 0.272
QKCR | 0.519
QMCM | ≤ 0.2
QMCY | 0.212
QECR | ≤ 0.2
QACR | 0.447
QPCR | ≤ 0.2
QKCD | ≤ 0.2
QMCR | 0.509
QKCM | ≤ 0.2

Variant | one-hybrid fitness for binding NBS DNA
QCCR | 0.599
QACH | ≤ 0.2
SHHD | ≤ 0.2
AWRT | ≤ 0.2
FPKF | ≤ 0.2
NPPH | ≤ 0.2
KTTD | ≤ 0.2
EIVG | ≤ 0.2
PQLT | ≤ 0.2
LLMK | ≤ 0.2
QTCR | 0.679
QICS | 0.216
QTCG | ≤ 0.2
QICR | 0.377
QSCR | 0.493
QHCR | 0.473
QICG | ≤ 0.2
QSCD | ≤ 0.2
QHCS | 0.279
QHCN | ≤ 0.2
QTCF | ≤ 0.2
QSCN | ≤ 0.2
SPDS | ≤ 0.2
SFYS | ≤ 0.2
PAKH | ≤ 0.2

Variant | one-hybrid fitness for binding NBS DNA
GLKV | ≤ 0.2
DMTR | ≤ 0.2
PHDI | ≤ 0.2
QGYR | ≤ 0.2
QDRR | 0.275
QCYR | 0.606
QSYD | ≤ 0.2
QSRR | 1
QGRR | 0.33
QSYR | 0.458
QWYR | 0.201
HTCT | ≤ 0.2
HKQR | ≤ 0.2
IERR | ≤ 0.2
GCNT | ≤ 0.2
VMRG | ≤ 0.2
EMRQ | ≤ 0.2
IITW | ≤ 0.2
YLQI | ≤ 0.2
KCMR | ≤ 0.2
KRMD | ≤ 0.2
DRMT | ≤ 0.2
KRMT | 0.539
KRMN | ≤ 0.2
KRMR | 0.51

Variant | one-hybrid fitness for binding NBS DNA
KSMR | ≤ 0.2
KCMT | ≤ 0.2
KRMS | 0.396
TALF | ≤ 0.2
RANP | ≤ 0.2
RSNN | ≤ 0.2
RINT | 0.554
RIDT | ≤ 0.2
RSNT | 0.503
RTDT | 0.284
RSDT | ≤ 0.2
RTNN | ≤ 0.2
RADT | ≤ 0.2
RANT | 0.496
RINP | ≤ 0.2
RTNT | 0.636
WWTD | ≤ 0.2
LSRK | ≤ 0.2
SSTW | ≤ 0.2
ASEC | ≤ 0.2
SYLM | ≤ 0.2
SHDP | ≤ 0.2
PPLD | ≤ 0.2
IVCR | ≤ 0.2
GYLC | ≤ 0.2

Variant | one-hybrid fitness for binding NBS DNA
RMNT | 0.546
RPNT | ≤ 0.2
RFNT | 0.279
RCNT | 0.589
RHND | ≤ 0.2
RMDT | 0.226
RHDT | 0.258
RMNH | 0.26
RHNT | 0.508
ADTR | ≤ 0.2
WVAC | ≤ 0.2
TAAM | ≤ 0.2
SGRG | ≤ 0.2
CNSI | ≤ 0.2
HRTD | ≤ 0.2
KSYC | ≤ 0.2
QCRR | 1.13
QWRR | 0.355
QIRR | 0.867
QPRR | 0.365
QERR | 0.245
QPYR | ≤ 0.2
QIYR | 0.348
QIPR | 0.203
GWMI | ≤ 0.2

Variant | one-hybrid fitness for binding NBS DNA
TGPP | ≤ 0.2
RGHW | ≤ 0.2
KLGK | ≤ 0.2
AATY | ≤ 0.2
KFTC | ≤ 0.2
SYMR | ≤ 0.2
GWRK | ≤ 0.2
FEGS | ≤ 0.2
RYSR | 0.452
RYDR | 0.207
RYSP | ≤ 0.2
RYHP | ≤ 0.2
RYNH | 0.209
RYHH | ≤ 0.2
RYHR | 0.471
RYNR | 0.519
RYKG | ≤ 0.2
RYSD | ≤ 0.2
RYKR | 0.744
RYVR | 0.269
THIG | ≤ 0.2
RYPR | ≤ 0.2
RYQN | ≤ 0.2
RYGP | ≤ 0.2
RYIR | 0.203

Variant | one-hybrid fitness for binding NBS DNA
RYLR | 0.354
RYQR | 0.44
RYGH | ≤ 0.2
RYRR | 0.726
RYYR | 0.404
RYQP | ≤ 0.2
RYWR | 0.269
RYGR | 0.432
QYAV | ≤ 0.2
ENTF | ≤ 0.2
ECNK | ≤ 0.2
PSCV | ≤ 0.2
ALDS | ≤ 0.2
AKVC | ≤ 0.2
RYFR | 0.241
RYCN | ≤ 0.2
RYAR | 0.43
RYCR | 0.377
RYCD | ≤ 0.2
RYAP | ≤ 0.2
